In PubChem BioAssay (EPA / NIEHS) one finds outcome and AC50 data, which are given here for 40 molecules.

Activity calls are given as the source filed them. How the source made its calls: active means hit-call score of the fitted dose curve at least 0.9, where 1 is the maximum; inactive means score below 0.9.

Cytochrome P450 3A4 (Homo sapiens), sequence (P08684 whole entry, looked up): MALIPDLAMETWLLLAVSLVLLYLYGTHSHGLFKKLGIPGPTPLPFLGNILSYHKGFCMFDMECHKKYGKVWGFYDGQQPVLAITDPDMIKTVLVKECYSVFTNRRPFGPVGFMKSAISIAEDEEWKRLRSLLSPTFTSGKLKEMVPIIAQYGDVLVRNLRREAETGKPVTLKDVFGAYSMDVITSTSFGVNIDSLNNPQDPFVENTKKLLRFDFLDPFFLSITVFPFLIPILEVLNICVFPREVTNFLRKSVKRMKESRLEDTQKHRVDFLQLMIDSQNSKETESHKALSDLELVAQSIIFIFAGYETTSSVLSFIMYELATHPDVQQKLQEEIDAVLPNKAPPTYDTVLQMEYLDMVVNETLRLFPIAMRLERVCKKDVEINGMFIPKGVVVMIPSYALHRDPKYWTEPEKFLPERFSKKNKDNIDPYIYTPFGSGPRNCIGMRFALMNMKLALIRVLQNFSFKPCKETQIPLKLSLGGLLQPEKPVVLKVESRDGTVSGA

Read-out in the assay: Cytochrome P450 3A4 (Homo sapiens) (UniProt P08684)
Put plainly: LTEA_HepaRG_CYP3A4: Life Technologies and Expression Analysis (LTEA) Assay for CYP3A4 using HepaRG (AID 2283487). The following applies: mRNA level, 48 h; actives raise or lower the signal. The protocol:
LTEA_HepaRG is a cell based, multiplexed-readout assay that uses HepaRG, a human liver cell line, with measurements taken at 48 hours after chemical dosing on a 96-well plate.LTEA_HepaRG_CYP3A4 is one of 102 assay component(s) measured in the LTEA HepaRG cell culture assay. It is a marker of NR mediated metabolism.Data from the assay component LTEA_HepaRG_CYP3A4 was analyzed into 1 endpoint. This assay endpoint, LTEA_HepaRG_CYP3A4, was analyzed with bidirectional fitting relative to DMSO as the negative control and baseline of activity. Using a type of inducible reporter, measures of mRNA induction for gain or loss-of-signal activity can be used to understand regulation of transcription factor activity. To generalize the intended target to other relatable targets, this assay endpoint is annotated to the cyp intended target family, where the subfamily is xenobiotic metabolism.
A total of 1060 chemcials from the ToxCast library were tested in eight-point concentration-response experiments. Cell culture and cytotoxicity assays were conducted at Thermo Fisher Scientific's Custom Services facility (Madison, WI). A single lot of human HepaRG cells (Thermo Fisher Scientific, Frederick, MD) was used for the cell culture experiments. 96-well format collagen type I coated plates of human HepaRG cells were prepared using established methods. Briefly, cryopreserved HepaRG cells were thawed, plated at a density of approximately 100,000 cells/well in HepaRG Thaw, Plate, and General Purpose media (HPRG770, Thermo Fisher Scientific), and incubated for 48 hours. 0.5% DMSO was selected as vehicle control to balance the requisite need of DMSO in HepaRG cultures to maintain differentiation (for example, baseline metabolism, proportions of hepatocytes vs. cholangiocytes), while enabling further hepatic receptor pathway activation (for example, PXR and CAR) in response to chemical exposure. 48 hours after plating, the culture medium was replaced with HepaRG Serum-Free Incudtion Media. Cells were exposed to each test chemical in duplicate and maintained in CO2 incubators for another 48 hours. Chemical plates were thawed to room temperature and 200x concentrations of treatment groups were prepared. 8-point conentration-reponse curves were made with the highest exposure at 100 uM, followed by half-log dilutions, all in 0.5% DMSO. Each test plate contained variouse controls, induction positive controls (1mM phenobarbital), cytotoxicity positive controls ([…] aflatoxin B1), vehicle controls (0.5% DMSO), and total lysis controls (0.5% DMSO). Cell morphology images were taken using an Essen IncuCyte FLR automated microscope, with six 96-well plates imaged in about 24 minutes. Images were captured and exported and JPEG files. Spent culture media was transfered to black-well plates for the LDH assay, and remaining media was sorted at -80 C for later use. Cells were treated with RLT buffer and frozen until shipped for gene expression analysis. Total RNA was isolated from the cell suspension in 75 uL of Buffer RLT (Qiagen, Germantown, MD 20874) by Quintiles/Expression Analysis (Durham, NC) using a custom isolation procedure. Total RNA from each plate well was transferred to a preamplification plate. Fluidigm's 96.96 Dynamic ArrayTM (Fluidigm, Amsterdam, the Netherlands) technology was used for gene expression analyses by quantitative reverse transcription polymerase chain reaction (qRT-PCR, performed by Quintiles/Expression Analysis, Durham, NC)89. Standard TaqManTM Assays (Applied Biosystems/ThermoFisher Scientific, Foster City, CA) were used to assess the expression of 93 genes selected based on their selectivity and sensitivity to important hepatic receptors known to be modulated by environmental chemicals; importance in human hepatocyte functionality; and hepatotoxicity. […]
On to `NC(=Nc1ccccc1)Nc1ccccc1`, for which the result was inactive. Same read-out and setting: the entry for `S=c1[nH]c2ccccc2s1` is “inactive”; for `CCCCC(CC)CO` (stereo not given) it is “inactive”. On to `CCCCCCCC(=O)OC`, for which the molecule was classed as inactive. As to `CCC(C)N(C)C(=O)c1cc2ccccc2c(-c2ccccc2Cl)n1` (stereo not given), the concentration at half-maximal activity (AC50) (in general, the concentration giving half of the maximal activity seen) is 3.23 µM (active). Take `CC(=O)S[C@H](C(=O)N[C@H]1Cc2ccccc2[C@H]2CCC[C@@H](C(=O)O)N2C1=O)C(C)C`: the call was inactive. Still for that read-out and setting: for `CC(COCC(C)OC(=O)c1ccccc1)OC(=O)c1ccccc1` (stereo not given) the value was “inactive”.

Consider `NC=O`, for which the result was inactive.

For the molecule `CN(C)C(=O)NC1(c2ccccc2)CCN(CC[C@@]2(c3ccc(F)c(F)c3)CN(C(=O)c3ccccc3)CCO2)CC1`, the AC50 is 2.69 µM (active). Regarding `CO[C@@H]1COCC[C@@H]1N[C@@H]1CC[C@@](C(=O)N2CCc3ncc(C(F)(F)F)cc3C2)(C(C)C)C1`, the call was inactive. Still for that read-out and setting: the entry for `CC(N)=O` is “inactive”.

Regarding `CC(C)(O)c1ccc(CNC(=O)c2cccnc2Oc2ccc(F)cc2)cc1`, the half-maximal activity concentration (AC50) was 8.47 µM (active).

Take `O=C(O)CN(CC(=O)O)CC(=O)O`: the result was inactive. The same measure, in the same setting: the entry for `O=Cc1ccccc1C=O` is “inactive”; for `O=C(O)c1[nH]n(-c2ccc(S(=O)(=O)O)cc2)c(=O)c1N=Nc1ccc(S(=O)(=O)O)cc1` it is “inactive”. For the molecule `COC(=O)CCCC(=O)OC`, the result was inactive.

As to `CCCC(=O)O`, the outcome was inactive. Regarding `CC(C)c1cccc(C(C)C)c1NC(=O)NS(=O)(=O)c1cc(C(C)(C)O)co1`, the AC50 was 3.54 µM (active). On the same count and under the same terms, the figure for `CSc1ccc(Oc2ccc(S(N)(=O)=O)cc2CN(C)C)cc1C` is 14 µM (active). `CC(=O)OCC(COC(C)=O)OC(C)=O`: the outcome was inactive.

Turning to `c1ccc2occc2c1`, the result was inactive. Same read-out and setting: the entry for `CCCCCCCCCCCCCCCCO` is “inactive”. Turning to `CC(=O)O[C@]1(C(C)=O)CC[C@H]2[C@@H]3C=C(Cl)C4=CC(=O)[C@@H]5C[C@@H]5[C@]4(C)[C@H]3CC[C@@]21C`, the AC50 was 36.5 µM (active). Turning to `Cc1cc(SC2=C(O)C[C@@](CCc3ccc(N)cc3)(C(C)C)OC2=O)c(C(C)(C)C)cc1CO`, the AC50 was 0.344 µM (active).

Turning to `O=C1c2c(O)cccc2Cc2cccc(O)c21`, the molecule was called inactive. Turning to `CC1(C)C(=O)NC(=O)N1CO`, the outcome was inactive. On the same count and under the same terms, the entry for `C#CC(O)C(CC)CCCC` (stereo not given) is “inactive”. The same measure, in the same setting: the entry for `CCCCCCC(C=O)=Cc1ccccc1` is “inactive”. Turning to `C=CCc1ccc(OC)c(OC)c1`, the molecule was classed as inactive. Turning to `CC(C)COC(=O)CCCCC(=O)OCC(C)C`, the result was inactive.

On to `OCC(O)CO`, for which the molecule was classed as inactive.

Take `CCCCCCCCCC[N+](C)(C)[O-]`: the result was inactive. `COC(=O)CCC(=O)OC`: the outcome was inactive. Still for that read-out and setting: the entry for `Cc1ccc(C(C)(C)C)c(O)c1` is “inactive”; for `C=CCCCCCCCCCCCC` it is “inactive”. Take `CCCCc1nc2cccnc2n1Cc1ccc(-c2ccccc2-c2nnn[nH]2)cc1`: the AC50 is 16 µM (active). Turning to `CCCCC(CC)COC(=O)CCCCCCCC(=O)OCC(CC)CCCC` (stereo not given), the call was inactive. Regarding `Cc1cn([C@H]2C=C[C@@H](CO)O2)c(=O)[nH]c1=O`, the outcome was inactive. Consider `Cc1cc(Cc2ccc(N)c(C)c2)ccc1N`, for which the concentration at half-maximal activity (AC50) is 4.94 µM (active). In the case of `OCC(CO)n1cnc(-c2ccc(F)cc2)c1-c1ccnc(Oc2ccccc2)n1`, the AC50 is 3.72 µM (active).
